Assay results: PubChem BioAssay (NCATS)
Results filed as inconclusive are left out. Where a call stands in place of a potency, no number is given. Unmarked numbers belong to inactive results. Calls of active or inactive are those of the source. Unless noted, calls come from the whole dose curve.

System: not listed separately
Assay: qHTS assay for small molecule activators of the nuclear factor-kappa B (NF-kB) signaling pathway (AID 651749; active = well fitted activation curve with a large enough effect in the signal ratio; the % refers to the signal ratio)
Settings: NF-kB-bla ME-180 cells, beta-lactamase FRET ratio, 16 h; hits give high values
In short: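 Beta-lactamase reporter expression, controlled by NF-kB response elements in ME-180 cells, was quantified fluorometrically via FRET disruption; cells at 2,000/well had been incubated with 23 nL test compound for 16 hr.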
Compound O=C(Nc1ccc([N+](=O)[O-])cc1Cl)c1cc(Cl)ccc1O has an activation of -2.6%. With CCOC(=O)C(C)(C)Oc1ccc(Cl)cc1 the activation was -3.61%. For CC#C[C@]1(O)CC[C@H]2[C@@H]3CCC4=CC(=O)CCC4=C3[C@@H](c3ccc(N(C)C)cc3)C[C@@]21C, the activation was 4.11%.

System: not listed separately
Assay: qHTS assay for small molecule disruptors of the mitochondrial membrane potential - 1 hr assay (AID 651754); note: nearly all actives have a fitted effect of over 35% in size; note: potency is the fitted concentration of half-maximal effect
Settings: series mostly up to 92.2 µM
In short: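 Read-out: dye fluorescence at 490 nm ex/535 nm em (monomers) and 540 nm ex/590 nm em (aggregates) in HepG2 cells. Compound exposure 1 hr at 37C, followed by 30 min dye loading.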
For Cc1ccc(-c2cc(C(F)(F)F)nn2-c2ccc(S(N)(=O)=O)cc2)cc1, the Potency was 42.2 µM (active). In the case of O=c1c(-c2ccc(O)cc2)coc2cc(O)cc(O)c12, the Potency is reported as 5.96 µM (active). In the case of Clc1ccc(C(c2ccccc2Cl)C(Cl)Cl)cc1 (stereo not drawn), the Potency is reported as 29.8 µM (active). In the case of CC(C)NCC(O)c1ccc(O)c(O)c1 (stereo not drawn), the Potency is reported as “inactive”. In the case of COc1cc2c(c(OC)c1OC)-c1ccc(OC)c(=O)cc1[C@@H](NC(C)=O)CC2, the Potency is reported as “inactive”. For NCCS(=O)(=O)O, the Potency was “inactive”.

System: not listed separately
Assay: qHTS assay for small molecule disruptors of the mitochondrial membrane potential - 5 hr assay (AID 651755); note: nearly all actives have a fitted effect of over 40% in size; note: potency is the fitted concentration of half-maximal effect
Settings: JC-1-type ratio dye; series mostly up to 92.2 µM
In short: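 Seed HepG2 overnight, add compound, incubate 5 hr at 37C and 5% CO2, stain 30 min with Mito-MPS, then measure monomer (490/535 nm) and aggregate (540/590 nm) fluorescence.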
In the case of Cc1ccc(-c2cc(C(F)(F)F)nn2-c2ccc(S(N)(=O)=O)cc2)cc1, the Potency is reported as 42.2 µM (active). With O=c1c(-c2ccc(O)cc2)coc2cc(O)cc(O)c12 the Potency was 7.5 µM (active). In the case of N[C@@H](Cc1c[nH]c2ccc(O)cc12)C(=O)O, the Potency is reported as “inactive”. In the case of Clc1ccc(C(c2ccccc2Cl)C(Cl)Cl)cc1 (stereo not drawn), the Potency is reported as 37.6 µM (active). For CC(C)NCC(O)c1ccc(O)c(O)c1 (stereo not drawn), the Potency was “inactive”. With COc1cc2c(c(OC)c1OC)-c1ccc(OC)c(=O)cc1[C@@H](NC(C)=O)CC2 the Potency was “inactive”. In the case of NCCS(=O)(=O)O, the Potency is reported as “inactive”.

Molecular target: Tumor necrosis factor (Homo sapiens) (UniProt P01375)
Sequence (P01375 whole entry, looked up): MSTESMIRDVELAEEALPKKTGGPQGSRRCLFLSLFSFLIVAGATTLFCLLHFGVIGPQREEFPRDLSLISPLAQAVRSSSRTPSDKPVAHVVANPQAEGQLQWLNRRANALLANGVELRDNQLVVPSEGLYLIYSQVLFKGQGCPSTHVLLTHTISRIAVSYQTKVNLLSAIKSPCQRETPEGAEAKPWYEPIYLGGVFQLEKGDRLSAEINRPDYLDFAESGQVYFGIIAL
Assay: qHTS assay to identify small molecules that stimulate Tumor Necrosis Factor-alpha (TNF-alpha) secretion (AID 651757; active = well fitted curve in the direction sought with a large enough effect in the signal ratio; the % refers to the signal ratio)
Settings: Human cells, HTRF 665/615 ratio; series mostly up to 92.2 µM
In short: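 THP-1 cells, 3000/well; compound 17 hrs, 37 C; add cryptate/XL665 anti-TNF-alpha antibody pair; 3 hr RT; TR-FRET (HTRF) read of secreted TNF-alpha. Quantitative HTS format.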
For Cc1ccc(-c2cc(C(F)(F)F)nn2-c2ccc(S(N)(=O)=O)cc2)cc1, the outcome was “inactive”. With COc1ccc2c(c1)c(CC(=O)O)c(C)n2C(=O)c1ccc(Cl)cc1 the outcome was “inactive”. For CC(C)C(=O)Nc1ccc([N+](=O)[O-])c(C(F)(F)F)c1, the outcome was “inactive”. With Cc1cn([C@H]2C=C[C@@H](CO)O2)c(=O)[nH]c1=O the outcome was “inactive”. With Clc1ccc(C(c2ccccc2Cl)C(Cl)Cl)cc1 (stereo not drawn) the outcome was “inactive”. With COc1ccc(CCN(C)CCCC(C#N)(c2ccc(OC)c(OC)c2)C(C)C)cc1OC (stereo not drawn) the outcome was “inactive”. For Cn1c(=O)c2[nH]cnc2n(C)c1=O, the outcome was “inactive”. In the case of CC(C)NCC(O)c1ccc(O)c(O)c1 (stereo not drawn), the outcome is reported as “inactive”. In the case of COc1cc2c(c(OC)c1OC)-c1ccc(OC)c(=O)cc1[C@@H](NC(C)=O)CC2, the outcome is reported as “inactive”. In the case of Nc1ccn([C@H]2CC[C@@H](CO)O2)c(=O)n1, the outcome is reported as “inactive”. In the case of CC(COc1ccccc1)N(CCCl)Cc1ccccc1 (stereo not drawn), the outcome is reported as “inactive”. For Cc1cn([C@H]2C[C@H](N=[N+]=[N-])[C@@H](CO)O2)c(=O)[nH]c1=O, the outcome was “inactive”. In the case of NCCS(=O)(=O)O, the outcome is reported as “inactive”. With CCC1(c2ccccc2)C(=O)NCNC1=O the outcome was “inactive”. In the case of NS(=O)(=O)c1cc2c(cc1Cl)NCNS2(=O)=O, the outcome is reported as “inactive”. With Cn1c(=O)c2c(ncn2C)n(C)c1=O the outcome was “inactive”. In the case of O=c1[nH]cc(F)c(=O)[nH]1, the outcome is reported as “inactive”.
